# Assay results as given in PubChem BioAssay (NCI).
# About 83,000 compounds went through this panel and 20% of them were active in at least one assay; those are over-represented in the sample as a whole.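 Percent growth is the endpoint: 0 to 100 indicates growth inhibition (40 means 60% inhibition), 0 means no net growth, and negative values indicate cell death.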 A number with no mark means an inactive call. Active and inactive are the calls of the source. The calls were made as follows: active = growth percent below 10; inactive = the rest.
# How the values were obtained:
# Experiment in all cases: NCI-60 one-dose screen, 48 h (100 = growth as untreated, 0 = no growth, -100 = all killed)
# SK-MEL-2 melanoma = tested on: SK-MEL-2 melanoma
# EKVX NSCLC = tested on: EKVX NSCLC
# SN12C renal = tested on: SN12C renal
# UO-31 renal = tested on: UO-31 renal
# TK-10 renal = tested on: TK-10 renal
# ACHN renal = details: 10 µM unless noted
# CAKI-1 renal = details: 10 µM unless noted
# A498 renal = tested on: A498 renal
# CCRF-CEM leukemia = details: 10 µM unless noted
# MOLT-4 leukemia = tested on: MOLT-4 leukemia
# SR leukemia = tested on: SR leukemia
# RPMI-8226 leukemia = tested on: RPMI-8226 leukemia
# OVCAR-8 ovarian = tested on: OVCAR-8 ovarian
# OVCAR-5 ovarian = tested on: OVCAR-5 ovarian
# OVCAR-4 ovarian = tested on: OVCAR-4 ovarian
# SK-OV-3 ovarian = tested on: SK-OV-3 ovarian
# IGROV1 ovarian = tested on: IGROV1 ovarian
# OVCAR-3 ovarian = details: 10 µM unless noted
# HS 578T breast = details: 10 µM unless noted
# NCI/ADR-RES ovarian = details: 10 µM unless noted
smiles,measurement,setting,value
Cc1cccc(-c2nnc(SCC(=O)Nc3ncc(Cc4ccccc4)s3)n2N2C(=O)CSC2=S)c1,growth,SK-MEL-2 melanoma; 10 µM unless noted,75.6%
same,growth,EKVX NSCLC; 10 µM unless noted,73.4%
same,growth,SN12C renal; 10 µM unless noted,19.1%
same,growth,UO-31 renal; 10 µM unless noted,72.3%
same,growth,TK-10 renal; 10 µM unless noted,47.3%
same,growth,ACHN renal,43.8%
same,growth,CAKI-1 renal,23.3%
same,growth,A498 renal; 10 µM unless noted,64.8%
same,growth,CCRF-CEM leukemia,76.5%
same,growth,MOLT-4 leukemia; 10 µM unless noted,87.5%
same,growth,SR leukemia; 10 µM unless noted,44.8%
same,growth,RPMI-8226 leukemia; 10 µM unless noted,77.2%
same,growth,OVCAR-8 ovarian; 10 µM unless noted,24.7%
same,growth,OVCAR-5 ovarian; 10 µM unless noted,72.7%
same,growth,OVCAR-4 ovarian; 10 µM unless noted,-14.9% (active)
same,growth,SK-OV-3 ovarian; 10 µM unless noted,87.2%
same,growth,IGROV1 ovarian; 10 µM unless noted,50.5%
same,growth,OVCAR-3 ovarian,50.8%
same,growth,HS 578T breast,1.22% (active)
same,growth,NCI/ADR-RES ovarian,80.2%
COc1ccc(C/C(C)=C(/c2ccc(OCCN3CCCCCC3)cc2)c2ccc(OC(=O)c3ccccc3)cc2)cc1,growth,SK-MEL-2 melanoma; 10 µM unless noted,97.4%
same,growth,EKVX NSCLC; 10 µM unless noted,93%
same,growth,SN12C renal; 10 µM unless noted,97.4%
same,growth,UO-31 renal; 10 µM unless noted,88.4%
same,growth,TK-10 renal; 10 µM unless noted,97.2%
same,growth,ACHN renal,99.6%
same,growth,CAKI-1 renal,104%
same,growth,A498 renal; 10 µM unless noted,120%
same,growth,CCRF-CEM leukemia,93%
same,growth,MOLT-4 leukemia; 10 µM unless noted,77%
same,growth,SR leukemia; 10 µM unless noted,71.3%
same,growth,RPMI-8226 leukemia; 10 µM unless noted,112%
same,growth,OVCAR-8 ovarian; 10 µM unless noted,107%
same,growth,OVCAR-5 ovarian; 10 µM unless noted,98.2%
same,growth,OVCAR-4 ovarian; 10 µM unless noted,116%
same,growth,SK-OV-3 ovarian; 10 µM unless noted,93.7%
same,growth,IGROV1 ovarian; 10 µM unless noted,106%
same,growth,OVCAR-3 ovarian,117%
same,growth,HS 578T breast,98.5%
same,growth,NCI/ADR-RES ovarian,111%
OCCN1CCN(c2cc(-c3cccc(OC(F)(F)F)c3)nc3ccc(N4CCCC4)cc23)CC1,growth,SK-MEL-2 melanoma; 10 µM unless noted,93.3%
same,growth,EKVX NSCLC; 10 µM unless noted,75.9%
same,growth,SN12C renal; 10 µM unless noted,59.5%
same,growth,UO-31 renal; 10 µM unless noted,37.1%
same,growth,TK-10 renal; 10 µM unless noted,69.3%
same,growth,ACHN renal,44.7%
same,growth,CAKI-1 renal,40.5%
same,growth,A498 renal; 10 µM unless noted,68.3%
same,growth,CCRF-CEM leukemia,40%
same,growth,MOLT-4 leukemia; 10 µM unless noted,11.2%
same,growth,SR leukemia; 10 µM unless noted,3.39% (active)
same,growth,RPMI-8226 leukemia; 10 µM unless noted,43.1%
same,growth,OVCAR-8 ovarian; 10 µM unless noted,54.3%
same,growth,OVCAR-5 ovarian; 10 µM unless noted,69.4%
same,growth,OVCAR-4 ovarian; 10 µM unless noted,54.9%
same,growth,SK-OV-3 ovarian; 10 µM unless noted,74.5%
same,growth,IGROV1 ovarian; 10 µM unless noted,36.9%
same,growth,OVCAR-3 ovarian,46.7%
same,growth,HS 578T breast,53.9%
same,growth,NCI/ADR-RES ovarian,48.5%
CCOc1nc(-c2ccccc2)cc2c(O)c(C(=O)N/N=C/c3ccc(N(C)C)cc3)[nH]c(=O)c12,growth,SK-MEL-2 melanoma; 10 µM unless noted,78.8%
same,growth,EKVX NSCLC; 10 µM unless noted,97.5%
same,growth,SN12C renal; 10 µM unless noted,103%
same,growth,UO-31 renal; 10 µM unless noted,88.2%
same,growth,TK-10 renal; 10 µM unless noted,126%
same,growth,ACHN renal,102%
same,growth,CAKI-1 renal,108%
same,growth,A498 renal; 10 µM unless noted,97.3%
same,growth,CCRF-CEM leukemia,98.1%
same,growth,MOLT-4 leukemia; 10 µM unless noted,95.1%
same,growth,SR leukemia; 10 µM unless noted,101%
same,growth,RPMI-8226 leukemia; 10 µM unless noted,102%
same,growth,OVCAR-8 ovarian; 10 µM unless noted,115%
same,growth,OVCAR-5 ovarian; 10 µM unless noted,115%
same,growth,OVCAR-4 ovarian; 10 µM unless noted,148%
same,growth,SK-OV-3 ovarian; 10 µM unless noted,197%
same,growth,IGROV1 ovarian; 10 µM unless noted,15.7%
same,growth,OVCAR-3 ovarian,111%
same,growth,HS 578T breast,94.1%
same,growth,NCI/ADR-RES ovarian,105%
O=C1C(c2c[nH]c3ccccc23)=C(c2coc3cc(Br)ccc23)C(=O)N1O,growth,SK-MEL-2 melanoma; 10 µM unless noted,97.4%
same,growth,EKVX NSCLC; 10 µM unless noted,84.3%
same,growth,SN12C renal; 10 µM unless noted,97.9%
same,growth,UO-31 renal; 10 µM unless noted,73.4%
same,growth,TK-10 renal; 10 µM unless noted,137%
same,growth,ACHN renal,110%
same,growth,CAKI-1 renal,100%
same,growth,A498 renal; 10 µM unless noted,54.4%
same,growth,CCRF-CEM leukemia,89.4%
same,growth,MOLT-4 leukemia; 10 µM unless noted,98.9%
same,growth,SR leukemia; 10 µM unless noted,90.5%
same,growth,RPMI-8226 leukemia; 10 µM unless noted,89.8%
same,growth,OVCAR-8 ovarian; 10 µM unless noted,106%
same,growth,OVCAR-5 ovarian; 10 µM unless noted,105%
same,growth,OVCAR-4 ovarian; 10 µM unless noted,115%
same,growth,SK-OV-3 ovarian; 10 µM unless noted,98.8%
same,growth,IGROV1 ovarian; 10 µM unless noted,85.2%
same,growth,OVCAR-3 ovarian,102%
same,growth,HS 578T breast,94.5%
same,growth,NCI/ADR-RES ovarian,105%
CC(=O)/C=C/c1ccc(N(C)Cc2ccc(C(C)(C)C)cc2)cc1,growth,SK-MEL-2 melanoma; 10 µM,99.7%
same,growth,SK-MEL-2 melanoma; 100 µM,-69.2% (active)
same,growth,EKVX NSCLC; 10 µM,106%
same,growth,EKVX NSCLC; 100 µM,-39.2% (active)
same,growth,SN12C renal; 10 µM,90.6%
same,growth,SN12C renal; 100 µM,-81.1% (active)
same,growth,UO-31 renal; 10 µM,78.5%
same,growth,UO-31 renal; 100 µM,-100% (active)
same,growth,TK-10 renal; 10 µM,115%
same,growth,TK-10 renal; 100 µM,-13.7% (active)
same,growth,ACHN renal,98.4%
same,growth,A498 renal; 10 µM,87.9%
same,growth,A498 renal; 100 µM,-95.6% (active)
same,growth,CCRF-CEM leukemia,-12.1% [100 µM] (active)
same,growth,MOLT-4 leukemia; 10 µM,62.2%
same,growth,MOLT-4 leukemia; 100 µM,-38.9% (active)
same,growth,SR leukemia; 10 µM,80.4%
same,growth,SR leukemia; 100 µM,-29.5% (active)
same,growth,RPMI-8226 leukemia; 10 µM,78.2%
same,growth,RPMI-8226 leukemia; 100 µM,-49.8% (active)
same,growth,OVCAR-8 ovarian; 10 µM,92.4%
same,growth,OVCAR-8 ovarian; 100 µM,-54.8% (active)
same,growth,OVCAR-5 ovarian; 10 µM,102%
same,growth,OVCAR-5 ovarian; 100 µM,-72% (active)
same,growth,OVCAR-4 ovarian; 10 µM,85.2%
same,growth,OVCAR-4 ovarian; 100 µM,-68.9% (active)
same,growth,SK-OV-3 ovarian; 10 µM,98.4%
same,growth,SK-OV-3 ovarian; 100 µM,-29.8% (active)
same,growth,IGROV1 ovarian; 10 µM,99%
same,growth,IGROV1 ovarian; 100 µM,1.66% (active)
